These molecules were tested on Meloidogyne hapla J2 (assay: proportion of mobile M. hapla J2 relative to DMSO control (fraction of DMSO control); higher = more viable, less nematicidal, active = 0.7 or less). Conditions: 60 µM; 5 days; temperature: 20 °C.
Summary of the method: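 Compound was pinned to 60 µM final (0.6% v/v DMSO) into 96-well wells, each holding about 25 M. hapla J2 in distilled water. Plates were sealed and shaken for 5 days at 20 °C and 200 rpm, then given 2 µL 1 M NaOH per well. Microscopic mobility scores were normalised to the mean of the plate's own DMSO wells, eight per plate, with two biological replicates averaged.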

Compound	proportion of mobile M. hapla J2
Cc1cc(C)cc(OCc2nc(-c3ccccc3Cl)no2)c1	0.978 (inactive)
Clc1ccc(-c2nc(-c3ccncc3)no2)c(Cl)c1	0.942 (inactive)
Brc1ccc(-c2noc(COc3ccccc3)n2)cc1	0.602 (active)
COc1ccc(NC(=O)CSc2nnc(-c3ccccc3)o2)cc1	0.907 (inactive)
CCOc1nc(C)ccc1-c1noc(-c2cccc(C)c2)n1	0.847 (inactive)
c1cc(-c2noc(C34CC5CC(CC(C5)C3)C4)n2)ccn1	0.941 (inactive)
Cc1cccc(-c2noc(C3CCCCC3)n2)c1	1.01 (inactive)
Cc1ccc(NC(=O)CSc2nnc(-c3ccncc3)o2)cc1Cl	0.939 (inactive)
CCOc1cc(-c2nc(-c3ccc(C)nc3OCC)no2)cc(OCC)c1OCC	0.908 (inactive)
COc1ccccc1-c1nc(-c2cccc(Br)c2)no1	1.04 (inactive)
O=C(Nc1cccc(-c2noc(COc3ccccc3)n2)c1)c1cccs1	0.847 (inactive)
COc1ccccc1-c1noc(-c2ccccc2C)n1	0.962 (inactive)
CCOc1nc(C)ccc1-c1noc(-c2ccccc2F)n1	0.851 (inactive)
Cc1ccc(-c2nnc(SCC(=O)Nc3ccc(F)cc3)o2)cc1	1.04 (inactive)
Clc1ccc(-c2nnc(SCc3ccccc3)o2)cc1	0.827 (inactive)
Fc1ccc(CSc2nnc(-c3ccccn3)o2)cc1	0.846 (inactive)
O=C(CSc1nnc(-c2ccccc2)o1)NCc1ccccc1	0.948 (inactive)
O=C(Nc1cccc(-c2noc(-c3cccnc3)n2)c1)c1cccs1	0.999 (inactive)
O=C(CSc1nnc(-c2ccccc2)o1)N1CCc2ccccc21	0.993 (inactive)

Compound	proportion of mobile M. hapla J2
Cc1ccc(-c2noc(-c3ccc(C)cc3C)n2)cc1	0.869 (inactive)
Cc1ccc(OC(C)c2nc(-c3ccc4c(c3)OCO4)no2)cc1C (centres undefined)	0.943 (inactive)
COc1ccc(-c2noc(-c3ccc(Cl)cc3)n2)cc1	0.983 (inactive)
COc1cccc(NC(=O)CSc2nnc(-c3ccc(C)cc3)o2)c1	1.04 (inactive)
CN(C)c1ccc(-c2nnc(SCc3ccccc3)o2)cc1	0.991 (inactive)
COc1nc(-c2ccccc2)ccc1-c1noc(-c2ccccc2C)n1	0.909 (inactive)
COc1ccc(-c2noc(-c3ccccc3C(=O)Nc3ccc(NC(C)=O)cc3)n2)cc1	0.923 (inactive)
Cc1cc(Cl)ccc1OCc1nc(-c2ccc(F)cc2)no1	0.859 (inactive)
CC(C)(C)c1ccc(-c2nnc(SCC(=O)c3ccc(F)cc3)o2)cc1	0.825 (inactive)
CCN(CC)C(=O)CSc1nnc(-c2ccc(Cl)cc2Cl)o1	1.03 (inactive)
COc1ccc(-c2nnc(SCC(=O)N3CC(C)CC(C)C3)o2)cc1 (centres undefined)	1.05 (inactive)
Cc1ccc(C)c(-c2nc(-c3cccnc3)no2)c1	1.06 (inactive)
CCCCC(=O)Nc1ccccc1-c1nc(-c2ccncc2)no1	1.06 (inactive)
Cc1ccc(OCc2nc(-c3ccc(F)cc3)no2)cc1C	1.03 (inactive)
Cc1ccccc1-c1noc(-c2ccccc2OCC(N)=O)n1	0.993 (inactive)
N#Cc1ccccc1CSc1nnc(-c2ccncc2)o1	0.826 (inactive)
CCC(=O)Nc1ccccc1-c1nc(-c2ccncc2)no1	0.938 (inactive)
CCOc1nc(-c2ccc(C)cc2)ccc1-c1noc(-c2ccco2)n1	0.944 (inactive)
O=C(CSc1nnc(-c2cccc(Br)c2)o1)c1ccc2c(c1)CCCC2	0.967 (inactive)

These molecules were tested on Caenorhabditis elegans dauer (daf-2(e1370)) (assay: proportion of mobile C. elegans dauer larvae relative to DMSO control (fraction of DMSO control); higher = more viable, less nematicidal, active = 0.63 or less; extreme values may be limits of the assay). Conditions: 60 µM; 5 days; temperature: 20 °C.
Summary of the method: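 Compound was added by pinning to 60 µM final, giving 0.6% v/v DMSO, in 96-well plates containing about 20 C. elegans dauers per well in liquid NGM. These dauers came from synchronized larvae held on MYOB plates with E. coli OP50 for 48 h at 25 °C. Plates were sealed and shaken at 200 rpm at 20 °C for 5 days. Under a dissection microscope, the proportion of mobile worms was scored relative to DMSO wells, and two biological replicates were averaged.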

Compound	proportion of mobile C. elegans dauer larvae
COc1ccc(NC(=O)CSc2nnc(-c3ccccc3)o2)cc1	1 (inactive)
Cc1cccc(-c2noc(C3CCCCC3)n2)c1	1 (inactive)
COc1ccccc1-c1nc(-c2cccc(Br)c2)no1	1 (inactive)
O=C(Nc1cccc(-c2noc(COc3ccccc3)n2)c1)c1cccs1	1 (inactive)
CCOc1nc(C)ccc1-c1noc(-c2ccccc2F)n1	1 (inactive)
Cc1ccc(OC(C)c2nc(-c3ccc4c(c3)OCO4)no2)cc1C (centres undefined)	1 (inactive)
CN(C)c1ccc(-c2nnc(SCc3ccccc3)o2)cc1	1 (inactive)
Cc1cc(Cl)ccc1OCc1nc(-c2ccc(F)cc2)no1	1 (inactive)

These molecules were tested on Ditylenchus dipsaci (assay: proportion of mobile D. dipsaci (mixed stage) relative to DMSO control (fraction of DMSO control); higher = more viable, less nematicidal, active = 0.86 or less; extreme values may be limits of the assay). Conditions: 60 µM; 5 days; temperature: 20 °C.
Summary of the method: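 Mobility values are relative to DMSO controls and are averages of two biological replicates. For each well of a 96-well plate, about 20 D. dipsaci worms, grown on pea plants in Gamborg B-5 agar and funnel-extracted into water, were dispensed in distilled water. Plates received pinned compound at 60 µM final with 0.6% v/v DMSO and were sealed and shaken at 200 rpm for 5 days at 20 °C before 2 µL 1 M NaOH was added and mobile worms were scored by microscope.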

Compound	proportion of mobile D. dipsaci
Cc1cc(C)cc(OCc2nc(-c3ccccc3Cl)no2)c1	1 (inactive)
Clc1ccc(-c2nc(-c3ccncc3)no2)c(Cl)c1	1 (inactive)
Brc1ccc(-c2noc(COc3ccccc3)n2)cc1	1 (inactive)
COc1ccc(NC(=O)CSc2nnc(-c3ccccc3)o2)cc1	1 (inactive)
CCOc1nc(C)ccc1-c1noc(-c2cccc(C)c2)n1	1 (inactive)
c1cc(-c2noc(C34CC5CC(CC(C5)C3)C4)n2)ccn1	1 (inactive)
Cc1cccc(-c2noc(C3CCCCC3)n2)c1	1 (inactive)
Cc1ccc(NC(=O)CSc2nnc(-c3ccncc3)o2)cc1Cl	1 (inactive)
CCOc1cc(-c2nc(-c3ccc(C)nc3OCC)no2)cc(OCC)c1OCC	1 (inactive)
COc1ccccc1-c1nc(-c2cccc(Br)c2)no1	1 (inactive)
O=C(Nc1cccc(-c2noc(COc3ccccc3)n2)c1)c1cccs1	1 (inactive)
COc1ccccc1-c1noc(-c2ccccc2C)n1	1 (inactive)
CCOc1nc(C)ccc1-c1noc(-c2ccccc2F)n1	1 (inactive)
Cc1ccc(-c2nnc(SCC(=O)Nc3ccc(F)cc3)o2)cc1	1 (inactive)
Clc1ccc(-c2nnc(SCc3ccccc3)o2)cc1	1 (inactive)
Fc1ccc(CSc2nnc(-c3ccccn3)o2)cc1	1 (inactive)
O=C(CSc1nnc(-c2ccccc2)o1)NCc1ccccc1	1 (inactive)
O=C(Nc1cccc(-c2noc(-c3cccnc3)n2)c1)c1cccs1	1 (inactive)
O=C(CSc1nnc(-c2ccccc2)o1)N1CCc2ccccc21	1 (inactive)

Compound	proportion of mobile D. dipsaci
Cc1ccc(-c2noc(-c3ccc(C)cc3C)n2)cc1	1 (inactive)
Cc1ccc(OC(C)c2nc(-c3ccc4c(c3)OCO4)no2)cc1C (centres undefined)	1 (inactive)
COc1ccc(-c2noc(-c3ccc(Cl)cc3)n2)cc1	1 (inactive)
COc1cccc(NC(=O)CSc2nnc(-c3ccc(C)cc3)o2)c1	1 (inactive)
CN(C)c1ccc(-c2nnc(SCc3ccccc3)o2)cc1	1 (inactive)
COc1nc(-c2ccccc2)ccc1-c1noc(-c2ccccc2C)n1	1 (inactive)
COc1ccc(-c2noc(-c3ccccc3C(=O)Nc3ccc(NC(C)=O)cc3)n2)cc1	1 (inactive)
Cc1cc(Cl)ccc1OCc1nc(-c2ccc(F)cc2)no1	1 (inactive)
CC(C)(C)c1ccc(-c2nnc(SCC(=O)c3ccc(F)cc3)o2)cc1	1 (inactive)
CCN(CC)C(=O)CSc1nnc(-c2ccc(Cl)cc2Cl)o1	1 (inactive)
COc1ccc(-c2nnc(SCC(=O)N3CC(C)CC(C)C3)o2)cc1 (centres undefined)	1 (inactive)
Cc1ccc(C)c(-c2nc(-c3cccnc3)no2)c1	1 (inactive)
CCCCC(=O)Nc1ccccc1-c1nc(-c2ccncc2)no1	1 (inactive)
Cc1ccc(OCc2nc(-c3ccc(F)cc3)no2)cc1C	1 (inactive)
Cc1ccccc1-c1noc(-c2ccccc2OCC(N)=O)n1	1 (inactive)
N#Cc1ccccc1CSc1nnc(-c2ccncc2)o1	1 (inactive)
CCC(=O)Nc1ccccc1-c1nc(-c2ccncc2)no1	1 (inactive)
CCOc1nc(-c2ccc(C)cc2)ccc1-c1noc(-c2ccco2)n1	1 (inactive)
O=C(CSc1nnc(-c2cccc(Br)c2)o1)c1ccc2c(c1)CCCC2	1 (inactive)
